A selection: hits, their analogues and other compounds. The true share with any hit is near 7.3%.
NPC1 prom act = qHTS Assay for NPC1 Promoter Activators. Huh7 NPC1 promoter luciferase reporter, 24 h. Potency, µM (series often up to 9.22 µM), inactives show at the top dose activation, actives largely listed as activators. 320,000 compounds, 2.4% hits. AID 485313, 2010; also: % of control where 0% means no effect; nearly all actives have a fitted effect of over 60% in size
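Luciferase expression driven by the NPC1 promoter was measured in stably transfected Huh7 cells after a 24 h compound incubation, using a luciferase reagent and a luminescence read.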
Rab9 promoter act = qHTS Assay for Rab9 Promoter Activators | Huh7 Rab9 promoter-luciferase reporter, luminescence, 24 h | Potency, µM (series often up to 9.22 µM), for the others: at the highest dose activation, negative = inhibition, hits mostly activators | 320,000 compounds, 2.8% hits | AID 485297, 2010; also: % of control where 0% means no effect; nearly all actives have a fitted effect of over 60% in size
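Luminescence from Amplite-detected luciferase (10 minutes, ambient) reports Rab9 promoter activation. Before that, stable Rab9-luciferase Huh7 cells (1500/well, reduced-serum OP-MEM I plus 10% FBS) were exposed to compound for 24 hours at 37C.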
FLuc modulator = qHTS profiling assay for firefly luciferase inhibitor/activator using purifed enzyme and Km concentrations of substrates (counterscreen for miR-21 project). Potency, µM (highest dose often 57.5 µM), without a hit: top-dose activity change, negative = inhibition, usual class: inhibitors. 360,000 compounds, 6.9% hits. Luciferin 4-monooxygenase (Photinus pyralis), P08659. purified FLuc, Km substrates, luminescence inhibition;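 also: plate controls were vehicle for no effect and reference inhibitor for full effect; nearly all actives have a fitted effect of over 55% in size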
Target sequence (P08659 whole entry, looked up): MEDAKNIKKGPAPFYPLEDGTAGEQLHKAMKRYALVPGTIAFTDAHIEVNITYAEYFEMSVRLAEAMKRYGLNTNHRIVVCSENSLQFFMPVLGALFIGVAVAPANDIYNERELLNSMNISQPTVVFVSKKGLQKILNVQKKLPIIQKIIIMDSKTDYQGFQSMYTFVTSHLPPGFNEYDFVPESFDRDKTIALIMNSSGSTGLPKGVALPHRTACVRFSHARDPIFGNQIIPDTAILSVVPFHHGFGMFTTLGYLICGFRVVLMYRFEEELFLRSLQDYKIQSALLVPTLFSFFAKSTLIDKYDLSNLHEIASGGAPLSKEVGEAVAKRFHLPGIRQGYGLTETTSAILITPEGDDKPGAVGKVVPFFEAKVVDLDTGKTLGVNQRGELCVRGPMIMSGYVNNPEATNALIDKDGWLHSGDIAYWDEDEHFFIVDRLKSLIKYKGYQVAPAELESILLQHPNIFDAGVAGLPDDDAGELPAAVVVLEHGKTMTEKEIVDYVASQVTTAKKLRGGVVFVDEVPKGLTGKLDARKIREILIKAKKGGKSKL
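Biochemical qHTS of compounds, final roughly 60 µM downward over six points, against 10 nM purified firefly luciferase using Km concentrations of substrates (10 uM D-luciferin, 10 uM ATP) in Tris acetate pH 7.5 buffer; luminescence output.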
KinaseGlo FLuc = Counterscreen for Luciferase (Kinase-Glo TM) Inhibition. Luciferin 4-monooxygenase (Photuris pensylvanica), Q27757. Kinase-Glo luciferase, ATP luminescence, 8 min. Potency, µM (highest dose often 38.3 µM), inactives show at the top dose activity change, negative = inhibition, usual class: inhibitors. 200,000 compounds, 0.28% hits. AID 1379, 2008; also: % is scaled to controls: 0 for no effect and ±100 for the full control effect; nearly all actives have a fitted effect of over 60% in size
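Compounds were added to a substrate mix at pH 7.2 (50 mM imidazole, 10 uM ATP, within the enzyme's linear range), followed by Kinase-Glo detection reagent; luminescence was measured after 8 minutes at ambient temperature.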
SMN2 splice up = qHTS Assay for Enhancers of SMN2 Splice Variant Expression; HEK293 SMN2-luciferase splicing reporter, luminescence, 30-36 h; Potency, µM (series often up to 46.1 µM), for inactives: at the top dose activity change, positive = activation, hits mostly activators; 210,000 compounds, 2.8% hits; also: % of control where 0% means no effect; nearly all actives have a fitted effect of over 55% in size
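HEK293 cells carry an SMN2 minigene-luciferase reporter in which exon 7 inclusion puts luciferase in frame. Cells were seeded at 2000 cells/well, attached for 10-12 hours, then exposed to compounds for 30-36 hours at 37C before ONE-Glo luminescence.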
Starred values were filed as active, the others as inactive; [ ] = dose if it differs, or a comment. Calls follow the shape of the dose curve; as a rule, active = well fitted curve in the direction sought with a large enough effect; inconclusive = small, poorly fitted or top-dose-only effect, or another doubt; inactive = no such curve, though single readings can be large; an effect the other way counts as inactive or inconclusive. Potency is read from the fitted curve at half-maximal effect.

For CCN(CC)c1ccc(N=Cc2c(O)n(-c3ccccc3C)c(=O)[nH]c2=O)cc1 the results were NPC1 prom act -0.3%, Rab9 promoter act -1.5%, FLuc modulator inconclusive, KinaseGlo FLuc 0.3% and SMN2 splice up -0.2%.
For O=c1nc(/C=C/c2ccc(Cl)cc2Cl)cc(C(F)(F)F)[nH]1 the results were NPC1 prom act 0.6%, Rab9 promoter act -0.3% and FLuc modulator 10.7µM*.
Screening c1cc(OCC2CO2)cc(OCC2CO2)c1 (stereo unspecified) returned SMN2 splice up -56.6%.
Screening Cc1ccc(-c2nnc(Nc3ccc(OC(F)(F)Cl)cc3)c3ccccc23)cc1S(=O)(=O)NC(C)(C)CO returned FLuc modulator 5.36µM* and SMN2 splice up 16.1%.
C[C@@H]1CC[C@@H]2N(C1)C[C@H]1[C@@](O)([C@H](O)C[C@]3(O)[C@H]4CC[C@H]5[C@]6(O)O[C@]4(C[C@]13O)[C@@]5(C)CC[C@@H]6O)[C@@]2(C)O was read as KinaseGlo FLuc -1.5%[7.66 µM] and SMN2 splice up -6.8%[9.22 µM].
CCOC(=O)c1ncc2[nH]c3ccc(OCc4ccccc4)cc3c2c1COC was read as KinaseGlo FLuc -1.6%[39.9 µM].
`Cc1nc2ccc(OC(=O)c3ccccc3)cc2s1` gave NPC1 prom act 1.4%, Rab9 promoter act -4.4% and FLuc modulator 8.49µM*.
`CN(C)[C@@H]1C(=O)C(C(N)=O)=C(O)[C@]2(O)C(=O)C3=C(O)c4c(O)cccc4[C@](C)(O)[C@H]3C[C@@H]12` gave KinaseGlo FLuc -6.7%[7.66 µM] and SMN2 splice up 0.6%[9.22 µM].
`Cc1ccc(N=Cc2c(O)n(C)c(=O)n(C)c2=O)cc1` gave NPC1 prom act 19.2%, Rab9 promoter act 24.0% and FLuc modulator 12µM*.
Screening Cc1ccc(-c2nn3c(C)nnc3c3ccccc23)cc1S(=O)(=O)NCCO returned NPC1 prom act -1.0%, Rab9 promoter act 0.1%, FLuc modulator 0.0%, KinaseGlo FLuc -1.1% and SMN2 splice up inconclusive.
Screening Cc1ccc(C(C)(C)NC(=O)C2CCC(=O)N(C3CCCCCC3)C2)cc1 (stereo unspecified) returned NPC1 prom act inconclusive, Rab9 promoter act 3.16µM* and FLuc modulator 15.1µM*.
For COc1ccc(N=Cc2c(O)n(C)c(=O)n(C)c2=O)cc1 the results were NPC1 prom act 3.7%, Rab9 promoter act 3.3% and FLuc modulator 13.5µM*.
`NC(Cc1ccccc1)c1nc2ccccc2[nH]1` (stereo unspecified) gave NPC1 prom act 18.1%, Rab9 promoter act 13.0% and FLuc modulator inconclusive.
For O=c1[nH]c(=S)[nH]c(O)c1N=Nc1ccc(SC(F)F)cc1 the results were NPC1 prom act 3.16µM*, Rab9 promoter act 3.16µM* and FLuc modulator 1.2µM*.
CC(Cl)CCl (stereo unspecified) was read as SMN2 splice up 8.7%.
`O=Cc1ccc(Cl)cc1Cl` gave SMN2 splice up -5.0%.
For CCCCCCOc1ccc(CN2CCN(CC)CC2)cc1 the results were NPC1 prom act 3.98µM*, Rab9 promoter act 2.82µM*, FLuc modulator 9.53µM*, KinaseGlo FLuc 0.3% and SMN2 splice up -28.8%.
`COC(=O)c1ccc(-c2nc(-c3ccc(Br)o3)no2)cc1` gave NPC1 prom act 3.16µM*, Rab9 promoter act 3.98µM*, FLuc modulator 1.69µM*, KinaseGlo FLuc -11.5% and SMN2 splice up 11.7%.
For Oc1ccc([C@H](O)C2CCCCN2)cc1O (stereo partly specified) the results were KinaseGlo FLuc -2.8%[7.66 µM] and SMN2 splice up 10.6%[9.22 µM].
`ClCBr` gave SMN2 splice up -0.5%.
Screening Cc1ccnc(SCc2nc3ccccc3s2)n1 returned NPC1 prom act inconclusive, Rab9 promoter act 3.55µM*, FLuc modulator 6.75µM*, KinaseGlo FLuc -2.9% and SMN2 splice up 11.2µM*.
CC12CC[C@H]3[C@@H](CCC4(O)C[C@H](O)CCC34/C=N/NC(=O)c3ccccc3O)C1(O)CCC2C1=CC(=O)OC1 (stereo partly specified) was read as NPC1 prom act 7.1%, Rab9 promoter act -7.7% and FLuc modulator 26.9µM*.
Screening Cc1ccc(-c2nc3ccccc3c(=O)n2-c2ccncc2)cc1 returned NPC1 prom act -0.6%, Rab9 promoter act 10.2%, FLuc modulator -1.4%, KinaseGlo FLuc 0.6% and SMN2 splice up -7.9%.
Screening O=C(c1ccc(F)cc1)C(Cc1ccccc1)N1CCCCC1 (stereo unspecified) returned NPC1 prom act 16.0%, Rab9 promoter act inconclusive, FLuc modulator 19µM*, KinaseGlo FLuc 0.3% and SMN2 splice up 28.9%.
Screening OC[P+](CO)(CO)CO returned SMN2 splice up 0.9%.
For CC(C)c1ccc(N=Nc2c(O)[nH]c(=O)[nH]c2=O)cc1 the results were NPC1 prom act inconclusive, Rab9 promoter act inconclusive and FLuc modulator 2.39µM*.
For Cc1oc(/N=C/c2ccc3c(c2)OCO3)c(C#N)c1C the results were NPC1 prom act -3.0%, Rab9 promoter act 12.7%, FLuc modulator 1.69µM*, KinaseGlo FLuc -16.4% and SMN2 splice up -0.3%.
Screening O=C(O)c1cc[c]([Hg][Cl])cc1 returned NPC1 prom act 9.3%[46.1 µM], Rab9 promoter act 6.7%[46.1 µM], FLuc modulator 6.75µM*, KinaseGlo FLuc inconclusive and SMN2 splice up -0.4%.
NC1=NC([S][Hg][c]2ccc(N)cc2)c2ncn([C@@H]3O[C@H](CO)[C@@H](O)[C@@H]3O)c2N1 (stereo partly specified) was read as KinaseGlo FLuc inconclusive and SMN2 splice up -103.7%[9.22 µM].
CSc1ccc(C(c2c(O)c3ccccc3oc2=O)c2c(C)n(C)n(-c3ccccc3)c2=O)cc1 (stereo unspecified) was read as NPC1 prom act 1.8%, Rab9 promoter act -2.6%, FLuc modulator inconclusive, KinaseGlo FLuc 1.2% and SMN2 splice up -7.7%.
For Cc1cc(N=Nc2ccccc2C)ccc1N the results were SMN2 splice up 14.1µM*.
`Nc1ncnc2c1ncn2[C@@H]1O[C@H](COP(=O)(O)OP(=O)(O)OP(=O)(O)O)[C@H]2OC3(O[C@H]21)C([N+](=O)[O-])=CC(=[N+]([O-])[O-])C=C3[N+](=O)[O-]` (stereo partly specified) gave KinaseGlo FLuc 2.82µM*.
O=C1NC(=O)N(Cc2ccc(F)cc2)C(=O)/C1=C\c1ccc(N2CCCC2)cc1 was read as NPC1 prom act -4.4%, Rab9 promoter act 2.3% and FLuc modulator inconclusive.

Screening data as filed in PubChem.
